Measured values published in PubChem BioAssay AID1159580 (chemical genetic matrix, 2015).
About 2,000 (36%) of roughly 5,500 compounds were called active. About 18% were inconclusive and are not listed. No stated cut-off is given here; in the data, active means normalized growth mostly below about 0.91 (no sharp cut-off); inconclusive means no clear call, values can overlap the other calls; inactive means mostly above about 0.92. The list shows a part of the results.

Assay: chemical genetic growth profiling, strain panel (AID 1159580);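 further: tested at 20 µM; growth read once vehicle control cultures reached saturation at 30 °C; 1 = growth at the plate median or of vehicle wells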
Conditions: growth OD

Measured: normalized growth

COC[C@]12CN(C=O)C3[C@@H]4[C@H](OC)C1[C@]3(C1CC3(O)C(OC)C(O)C4(OC(C)=O)C1C3OC(=O)c1ccccc1)[C@@H](OC)C[C@H]2O (stereo not given in full)
inactive: S. cerevisiae deletion strains, locus YJR066W, strain TOR1, stronger effect = lower value 0.991 | S. cerevisiae deletion strains, locus YJR075W, strain HOC1, stronger effect = lower value 1.02 | S. cerevisiae deletion strains, locus YKL009W, strain mrt4, stronger effect = lower value 0.991 | S. cerevisiae deletion strains, locus YKL068W, stronger effect = lower value 1 | S. cerevisiae deletion strains, locus YKL085W, strain MDH1 (second series), stronger effect = lower value 1.01 | S. cerevisiae deletion strains, locus YKL085W, strain MDH1, stronger effect = lower value 1.01 | S. cerevisiae deletion strains, locus YKL160W, strain elf1, stronger effect = lower value 1.01 | S. cerevisiae deletion strains, locus YKR001C, strain vps1, stronger effect = lower value 1.02 | S. cerevisiae deletion strains, locus YKR026C, strain gcn3, stronger effect = lower value 1.02 | S. cerevisiae deletion strains, locus YKR091W, strain srl3, stronger effect = lower value 1.01 | S. cerevisiae deletion strains, locus YLL001W, strain dnm1, stronger effect = lower value 1.01 | S. cerevisiae deletion strains, locus YLL026W, stronger effect = lower value 1.01 | S. cerevisiae deletion strains, locus YLL041C, strain sdh2, stronger effect = lower value 1.01 | S. cerevisiae deletion strains, locus YLR027C, strain aat2, stronger effect = lower value 1 | S. cerevisiae deletion strains, locus YLR039C, strain RIC1, stronger effect = lower value 1.06 | S. cerevisiae deletion strains, locus YLR058C, strain SHM2, stronger effect = lower value 1.02 | S. cerevisiae deletion strains, locus YLR102C, strain apc9, stronger effect = lower value 1.01 | S. cerevisiae deletion strains, locus YLR113W, strain HOG1, stronger effect = lower value 0.972 | S. cerevisiae deletion strains, locus YLR221C, strain rsa3, stronger effect = lower value 1.01 | S. cerevisiae deletion strains, locus YLR258W, strain gsy2, stronger effect = lower value 1.02 | S. cerevisiae deletion strains, locus YLR262C, strain YPT6 (second series), stronger effect = lower value 0.995 | S. cerevisiae deletion strains, locus YLR262C, strain YPT6, stronger effect = lower value 1.04 | S. cerevisiae deletion strains, locus YLR268W, strain sec22, stronger effect = lower value 0.992 | S. cerevisiae deletion strains, locus YLR320W, strain mms22, stronger effect = lower value 1.03 | S. cerevisiae deletion strains, locus YLR342W, strain FKS1 (second series), stronger effect = lower value 1.01 | S. cerevisiae deletion strains, locus YLR342W, strain FKS1, stronger effect = lower value 1.03 | S. cerevisiae deletion strains, locus YLR357W, strain rsc2, stronger effect = lower value 1.01 | S. cerevisiae deletion strains, locus YLR370C, strain arc18, stronger effect = lower value 1.01 | S. cerevisiae deletion strains, locus YLR371W, strain rom2, stronger effect = lower value 0.995 | S. cerevisiae deletion strains, locus YLR384C, strain iki3, stronger effect = lower value 1.01 | S. cerevisiae deletion strains, locus YLR418C, strain cdc73, stronger effect = lower value 1.05 | S. cerevisiae deletion strains, locus YML016C, strain PPZ1, stronger effect = lower value 0.999 | S. cerevisiae deletion strains, locus YML032C, strain rad52, stronger effect = lower value 0.995 | S. cerevisiae deletion strains, locus YML120C, strain ndi1, stronger effect = lower value 1.01 | S. cerevisiae deletion strains, locus YML124C, strain tub3, stronger effect = lower value 1.01 | S. cerevisiae deletion strains, locus YMR058W, strain fet3, stronger effect = lower value 1.01 | S. cerevisiae deletion strains, locus YMR078C, strain ctf18, stronger effect = lower value 1.01 | S. cerevisiae deletion strains, locus YMR125W, strain sto1, stronger effect = lower value 1.01 | S. cerevisiae deletion strains, locus YMR129W, stronger effect = lower value 1.01 | S. cerevisiae deletion strains, locus YMR205C, strain PFK2, stronger effect = lower value 1.01 | S. cerevisiae deletion strains, locus YMR223W, strain ubp8, stronger effect = lower value 1.01 | S. cerevisiae deletion strains, locus YMR231W, strain pep5, stronger effect = lower value 1 | S. cerevisiae deletion strains, locus YMR307W, strain GAS1, stronger effect = lower value 1.02 | S. cerevisiae deletion strains, locus YNL067W, strain RPL9B, stronger effect = lower value 1.03 | S. cerevisiae deletion strains, locus YNL071W, strain lat1, stronger effect = lower value 1 | S. cerevisiae deletion strains, locus YNL183C, strain NPR1, stronger effect = lower value 0.987 | S. cerevisiae deletion strains, locus YNL209W, strain ssb2, stronger effect = lower value 1 | S. cerevisiae deletion strains, locus YNL233W, strain BNI4, stronger effect = lower value 1.01 | S. cerevisiae deletion strains, locus YNL248C, strain rpa49, stronger effect = lower value 1.02 | S. cerevisiae deletion strains, locus YNL250W, strain rad50, stronger effect = lower value 1.04 | S. cerevisiae deletion strains, locus YNL271C, strain bni1, stronger effect = lower value 1.02 | S. cerevisiae deletion strains, locus YNL298W, strain CLA4, stronger effect = lower value 1.02 | S. cerevisiae deletion strains, locus YNL307C, strain MCK1, stronger effect = lower value 1.01 | S. cerevisiae deletion strains, locus YNL322C, strain KRE1 (second series), stronger effect = lower value 1.02 | S. cerevisiae deletion strains, locus YNR049C, strain mso1, stronger effect = lower value 1.01 | S. cerevisiae deletion strains, locus YNR052C, strain pop2, stronger effect = lower value 1.01 | S. cerevisiae deletion strains, locus YOL006C, strain TOP1, stronger effect = lower value 1.03 | S. cerevisiae deletion strains, locus YOL012C, strain htz1 0.737 | S. cerevisiae deletion strains, locus YOL147C, strain pex11, stronger effect = lower value 1 | S. cerevisiae deletion strains, locus YOR001W, strain rrp6, stronger effect = lower value 1.02 | S. cerevisiae deletion strains, locus YOR061W, strain CKA2, stronger effect = lower value 1.01 | S. cerevisiae deletion strains, locus YOR069W, strain VPS5, stronger effect = lower value 1.01 | S. cerevisiae deletion strains, locus YOR070C, strain gyp1, stronger effect = lower value 1 | S. cerevisiae deletion strains, locus YOR080W, strain dia2, stronger effect = lower value 1.01 | S. cerevisiae deletion strains, locus YOR083W, strain WHI5, stronger effect = lower value 1.01 | S. cerevisiae deletion strains, locus YOR106W, strain vam3, stronger effect = lower value 1 | S. cerevisiae deletion strains, locus YOR136W, strain idh2, stronger effect = lower value 1.01 | S. cerevisiae deletion strains, locus YOR144C, strain elg1, stronger effect = lower value 1.01 | S. cerevisiae deletion strains, locus YOR184W, strain ser1, stronger effect = lower value 1.01 | S. cerevisiae deletion strains, locus YOR231W, strain MKK1, stronger effect = lower value 1.01 | S. cerevisiae deletion strains, locus YOR265W, strain rbl2, stronger effect = lower value 1 | S. cerevisiae deletion strains, locus YOR270C, strain vph1, stronger effect = lower value 1.03 | S. cerevisiae deletion strains, locus YOR290C, strain snf2, stronger effect = lower value 1.02 | S. cerevisiae deletion strains, locus YOR316C, strain cot1, stronger effect = lower value 1.01 | S. cerevisiae deletion strains, locus YPL051W, strain arl3, stronger effect = lower value 1.01 | S. cerevisiae deletion strains, locus YPL078C, strain atp4, stronger effect = lower value 1.01 | S. cerevisiae deletion strains, locus YPL106C, strain sse1, stronger effect = lower value 0.999 | S. cerevisiae deletion strains, locus YPL240C, strain hsp82, stronger effect = lower value 1.01 | S. cerevisiae deletion strains, locus YPL256C, strain CLN2, stronger effect = lower value 1.08 | S. cerevisiae deletion strains, locus YPR119W, strain clb2, stronger effect = lower value 1 | S. cerevisiae deletion strains, locus YPR141C, strain kar3, stronger effect = lower value 0.998 | S. cerevisiae deletion strains, locus YPR163C, strain tif3, stronger effect = lower value 1.01 | S. cerevisiae deletion strains, locus YPR167C, strain met16, stronger effect = lower value 1.01 | S. cerevisiae deletion strains, strain wtn01, stronger effect = lower value 0.99 | S. cerevisiae strains, strain wild type, stronger effect = lower value 1.02
